Source: PubChem BioAssay (NCI)
Compounds without any hit were thinned out: in the full panel of roughly 79,000, 15% have a hit. Unmarked numbers belong to inactive results. Rule as the data show it: active = growth inhibition above about 70%; inactive = the rest.

experiment: NCI Yeast Anticancer Drug Screen. Data for the mgt1 strain (AID 153); conditions: S. cerevisiae mgt1 mutant growth inhibition; at 1.2 µM; hits give high values
How it was run: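 Measured: inhibition of mgt1 yeast growth by compound, normalized to vehicle-treated cultures.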

SMILES	growth inhibition [%]
CCC/C(Cl)=N\OC(=O)Nc1cccc(C(F)(F)F)c1	7
[O-][n+]1c2ccc(O)cc2nc2ccc(Cl)cc21	8
Clc1ccccc1C1OC1c1ccccc1Cl (stereo not given)	-60
c1ccc2c(c1)c1ncccc1c1nccnc21	-2
CC(=O)Nc1ccc2c(c1)C(=Nc1ccc(C(=O)O)cc1)c1ccccc1-2	-2
COc1ccc(OC)c2cc3ccccc3cc12	25
COc1cc(C2c3cc4c(cc3OC(NNc3ccccc3)C2C)OCO4)cc(OC)c1OC (stereo not given)	13
O=C1c2cc([N+](=O)[O-])ccc2-c2cccc(F)c21	1
CCCCCCCCCCCC(=O)N(C)C	7
CCCCCCCCCCCC1=C(O)C(=O)C=C(O)C1=O	-3
Cc1ccc(CSC(N)=Nc2ccccc2)cc1C	6
CCCCCCCCCCC1CCC(=O)O1 (stereo not given)	-2
O=[N+]([O-])c1cc(CCl)ccc1CCl	4
Nc1ccc2c(c1)C(=O)c1cccc(N)c1C2=O	-1
CCCCCCCCCCNC(=O)OCC	-2
CC1=C(C)Cc2c(O)ccc(O)c2C1	-2
COc1ccc2c(c1)C(=O)c1ccccc1C2	-4
CCC(=O)OCCn1c2nc(=O)[nH]c(=O)c-2nc2cc(C)c(C)cc21	-1
O=C(OCCN1CCCCCC1)C(c1ccsc1)C1CCCCC1 (stereo not given)	8
Oc1c(Br)cc(Br)cc1C1CCCCC1	8
